Consider 9 compounds from PubChem BioAssay.

Activity calls are given as the source filed them. Unless noted, the rule behind the calls is not given here.

Assay [1] in a line: compound effects on lung adenocarcinoma cell viability – A549, calcein-AM fluorescence, 48 h, basal, profiling panel (AID 1162). Note: test concentration not given here. The conditions noted are these: higher = more signal.
Assay [2] in a line: compound effects on differentiated 3T3-L1 adipocyte viability – cell-based, 3T3-L1 adipocytes, calcein-AM fluorescence, 48 h, basal, profiling panel (AID 1163). Note: test concentration not given here. The conditions noted are these: 3T3-L1 adipocytes viability, higher = more signal.
The nature of assay [3]: compound effects on hepatocellular carcinoma cell viability – HepG2, calcein-AM fluorescence, 48 h, basal, profiling panel (AID 1164). Note: test concentration not given here. The following applies: higher = more signal.
The nature of assay [4]: compound effects on multiple myeloma cell viability – MM1S, calcein-AM fluorescence, 48 h, basal, profiling panel (AID 1165). Note: test concentration not given here. The conditions noted are these: higher = more signal.
The nature of assay [5]: calcein-AM signal in unstimulated myeloma cells – cell-based, calcein-AM fluorescence, 48 h, PK04 Diversity Set, profiling panel (AID 1166).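 Note: cells grown under basal conditions without added stimulus; test concentration not given here.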 The following applies: RPMI8226 myeloma viability, higher = more signal.
Assay [6] is described as follows: JC-1 mitochondrial signal, unstimulated HepG2 cells – cell-based, JC-1 fluorescence, 24 h, 100 nL compound, profiling panel (AID 1167). Note: test concentration not given here. The following applies: HepG2 mitochondrial potential, higher = more signal.
Assay [7] in a line: JC-1 mitochondrial signal, unstimulated adipocytes – cell-based, JC-1 fluorescence, 3T3-L1 adipocytes, 24 h, 100 nL compound, profiling panel (AID 1168). Note: test concentration not given here. The conditions noted are these: JC-1 mitochondrial fluorescence, higher = more signal, called active from +8 up or from −8 down.
Assay [8] can be described thus: JC-1 mitochondrial signal, unstimulated myeloma cells – cell-based, JC-1 fluorescence, RPMI8226, 24 h, 100 nL compound, profiling panel (AID 1169). Note: test concentration not given here. The following applies: JC-1 mitochondrial potential fluorescence, higher = more signal.
The nature of assay [9]: JC-1 mitochondrial signal, unstimulated MM1S myeloma – cell-based, JC-1 fluorescence, 24 h, 100 nL compound, profiling panel (AID 1170). Note: test concentration not given here. The conditions noted are these: MM1S mitochondrial potential, higher = more signal.
Assay [10] can be described thus: resazurin metabolic signal in A549 cells – cell-based, resazurin fluorescence, 24 h, PK04 Diversity Set, profiling panel (AID 1171). Note: test concentration not given here. The conditions noted are these: A549 viability, higher = more signal, called active from +8 up or from −8 down.
Assay [11] in a line: resazurin metabolic signal in HepG2 cells – cell-based, resazurin fluorescence, 24 h, PK04 Diversity Set, profiling panel (AID 1172). Note: test concentration not given here. The conditions noted are these: HepG2 viability, higher = more signal. A general note: Resazurin is reduced to fluorescent resorufin, in cell work by metabolically active cells.
Assay [12] can be described thus: budding yeast growth changes without added modifier – OD600, strain BY4716, 24 h, basal condition, primary screen (AID 1173). The conditions noted are these: S. cerevisiae BY4716 growth, OD600, 24 h; higher = more signal, called active from +8 up or from −8 down.
Assay [13] is described as follows: viability profiling in MM1S myeloma cells – cell-based, resazurin fluorescence, basal, 24 h, PK04 Diversity Set, profiling panel (AID 1174). Note: test concentration not given here. The conditions noted are these: higher = more signal, called active from +8 up or from −8 down.
Assay [14] deals with Dihydroorotate dehydrogenase (quinone), mitochondrial (Plasmodium falciparum (isolate 3D7)) (UniProt Q08210). Put plainly: inhibition of P. falciparum DHODH – biochemical, C-terminal His tag, absorbance 600 nm, primary screen (AID 1175).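 Note: recombinant parasite enzyme with a five histidine tag at its C terminus; test concentration not given here.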 The conditions noted are these: PfDHODH enzyme, DCIP absorbance 600 nm; higher = more signal, called active from +8 up or from −8 down.
Chain of Dihydroorotate dehydrogenase (quinone), mitochondrial (Plasmodium falciparum (isolate 3D7)) (Q08210 whole entry, looked up): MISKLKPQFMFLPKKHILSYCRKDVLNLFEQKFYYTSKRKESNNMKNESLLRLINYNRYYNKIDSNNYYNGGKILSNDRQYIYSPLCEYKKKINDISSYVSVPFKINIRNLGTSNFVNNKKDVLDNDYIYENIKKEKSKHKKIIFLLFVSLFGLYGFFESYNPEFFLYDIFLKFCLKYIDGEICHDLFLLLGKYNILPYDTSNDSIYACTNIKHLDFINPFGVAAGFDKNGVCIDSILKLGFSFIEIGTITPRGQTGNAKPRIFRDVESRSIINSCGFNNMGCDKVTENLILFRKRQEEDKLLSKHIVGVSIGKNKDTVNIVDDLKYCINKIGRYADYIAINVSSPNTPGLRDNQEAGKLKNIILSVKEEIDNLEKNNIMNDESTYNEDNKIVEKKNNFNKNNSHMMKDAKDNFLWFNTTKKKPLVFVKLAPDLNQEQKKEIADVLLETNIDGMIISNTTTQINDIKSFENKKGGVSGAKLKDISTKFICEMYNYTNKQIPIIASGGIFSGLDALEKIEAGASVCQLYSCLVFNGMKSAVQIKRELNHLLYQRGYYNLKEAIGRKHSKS
A short description of assay [15]: inhibition of PAO1 biofilm formation – strain PAO1, LB-PBS medium, absorbance 600 nm, primary screen (AID 1176). Note: test concentration not given here. The following applies: P. aeruginosa PAO1 growth/biofilm, A600, 12 h; higher = more signal.
Assay [16] can be described thus: growth modulation of vineyard yeast isolate – strain RM11-1a, OD600, basal, 24 h, primary screen (AID 1177).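 Note: cultures grown under basal conditions with no added stressor; test concentration not given here.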 The conditions noted are these: S. cerevisiae RM11-1a growth, OD600, 24 h; higher = more signal, called active from +8 up or from −8 down.
Assay [17] in a line: growth of efflux-deficient E. coli DRC39 – strain DRC39, OD650, 24 h, E. coli filamentation inducers, primary screen (AID 1178).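 Note: growth measured as culture turbidity by optical density at 650 nm; test concentration not given here.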 The conditions noted are these: E. coli DRC39 acrAB, higher = more signal, called active from +8 up or from −8 down.
A short description of assay [18]: growth of efflux-deficient E. coli DRC39 – strain DRC39, OD650, 48 h, E. coli filamentation inducers, primary screen (AID 1179).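 Note: screen aims at cell division blockers that make cells filament.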 The conditions noted are these: E. coli DRC39 delta-acrAB growth, higher = more signal, called active from +8 up or from −8 down.
Assay [19] is described as follows: viability profiling in RPMI8226 myeloma cells – cell-based, resazurin fluorescence, basal, 24 h, PK04 Diversity Set, profiling panel (AID 1180).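 Note: RPMI8826 multiple myeloma cell line at 5000 cells per well; test concentration not given here.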 The following applies: higher = more signal.
The target in assay [20] is E3 ubiquitin-protein ligase XIAP (Homo sapiens) (UniProt P98170). The assay is described as follows: small molecules binding XIAP protein – biophysical, small-molecule microarray, fluorescence 635 nm, primary screen (AID 1181).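 Note: score merges 667 nm emission and signal to noise over triplicate slides.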 The following applies: higher = more signal.
Chain of E3 ubiquitin-protein ligase XIAP (Homo sapiens) (P98170 whole entry, looked up): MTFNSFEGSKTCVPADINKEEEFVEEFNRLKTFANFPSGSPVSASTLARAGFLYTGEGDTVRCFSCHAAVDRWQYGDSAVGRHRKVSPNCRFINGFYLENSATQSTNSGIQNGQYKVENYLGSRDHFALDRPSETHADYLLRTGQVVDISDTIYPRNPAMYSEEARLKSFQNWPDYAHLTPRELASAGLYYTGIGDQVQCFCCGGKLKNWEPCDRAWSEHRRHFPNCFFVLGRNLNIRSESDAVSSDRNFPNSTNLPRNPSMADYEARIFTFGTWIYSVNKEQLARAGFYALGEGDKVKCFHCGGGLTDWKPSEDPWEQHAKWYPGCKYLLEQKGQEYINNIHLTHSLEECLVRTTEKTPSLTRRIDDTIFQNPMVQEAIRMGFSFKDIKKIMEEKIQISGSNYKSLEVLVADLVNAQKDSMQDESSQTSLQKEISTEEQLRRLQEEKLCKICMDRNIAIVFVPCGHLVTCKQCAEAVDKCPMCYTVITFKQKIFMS

Turning to `C=CC[C@@H](OC(=O)Nc1ccc(OC)cc1)c1ccc(O)c2ccccc12`, the z-score was -0.28 in [1]; 0.316 in [2]; -2 in assay [3]; -2.96 in [4]; -4.3 in assay [5]; -3.28 in assay [6]. For the same compound, the z-score in assay [7] was -1.55 (inactive); in [8] it was -0.992; in [9] it was -2.18; in assay [10] it was -0.67 (inactive); in assay [11], -1.07; in [12], -16.6 (active). The z-score in [13] was -6.13 (inactive); in assay [15], 1.73 (inactive); in assay [16], -20.3 (active); in assay [17], 0.305 (inactive); in assay [18], -0.473 (inactive); in assay [19], -4.48. Also, the results for the composite z-score in assay [14] and in [20] were -7.4 (inactive) and 0.0413, respectively.

In the case of `COCCOC(=O)N1C(=O)[C@@]2(c3cc(C#Cc4ccc(OC)cc4)ccc31)[C@H](C(=O)N1CCN(c3ncccn3)CC1)[C@H]1C(=O)O[C@H](c3ccccc3)[C@H](c3ccccc3)N1[C@@H]2c1ccc(O)cc1`, the z-score in [1] is 1.23; in [2], 1.26; in assay [3] it was 0.986; in [4], 0.973; in assay [5] it was 0.806; in assay [6], -0.013. Further, the z-score in assay [7] was 2.2 (inactive); in [8], 0.157; in assay [9], 0.193; in [10], 1.31 (inactive); in assay [11], -0.221; in assay [12] it was 0.558 (inactive). Besides, the z-score in assay [13] is -1.68 (inactive); in assay [15], 1.42 (inactive); in [16], -0.604 (inactive); in assay [17], -0.0707 (inactive); in [18] it was 1.09 (inactive); in [19], 0.0808. Also, the results for the composite z-score in assay [14] and in [20] were -1.45 (inactive) and 0.134, respectively.

Take `COc1ccccc1CN1C(=O)c2ccccc2[C@@H](C(=O)NCCN2CCOCC2)[C@@H]1c1ccc(CO)cc1`: the z-score in assay [1] was 0.61; in assay [2], 0.0251; in [3], 0.556; in assay [4], -0.231; in assay [5] it was -0.55; in assay [6], 2.15. The z-score in [7] was 0.364 (inactive); in [8] it was 0.711; in assay [9], -0.691; in assay [10] it was 1.33 (inactive); in assay [11], 0.505; in assay [12] it was -0.248 (inactive). Besides, the z-score in assay [13] was -0.0527 (inactive); in assay [15], 1.56 (inactive); in assay [16], -0.0436 (inactive); in [17], 0.187 (inactive); in assay [18], -0.0251 (inactive); in assay [19], 0.154. Moreover, the composite z-score in [14] was 0.249 (inactive); in assay [20] it was 0.101.

`Cc1c(NC(=O)CC#N)c(=O)n(-c2ccccc2)n1C`: the z-score in [1] is 1.62; in [2], 0.317; in [3], 0.954; in assay [4], 0.0823; in assay [5] it was 0.106; in [6], 1.42. The z-score in assay [7] is 0.166 (inactive); in assay [8], -0.128; in [9], -0.63; in assay [10], 0.234 (inactive); in assay [11] it was 1.02; in assay [12], -0.267 (inactive). Besides, the z-score in assay [13] was 1.07 (inactive); in [15], 0.531 (inactive); in [16], -1.25 (inactive); in assay [17], 1.37 (inactive); in assay [18], 1.47 (inactive); in [19], 0.526. Moreover, the composite z-score was -0.544 (inactive) in assay [14] and 0.0345 in assay [20].

With `C=CC[C@]1(C(=O)N2CCOCC2)N=C(c2ccc(OCCCO)cc2)O[C@H]1c1ccccc1`, the z-score in [1] is -0.211; in assay [2], 0.117; in assay [3], -0.539; in [4], -1.11; in assay [5] it was -2.07; in [6], -0.0158. In addition, the z-score in assay [7] is -0.0689 (inactive); in assay [8], -0.326; in assay [9], -0.577; in assay [10], 1.39 (inactive); in assay [11], 0.318; in assay [12], -1.4 (inactive). Also, the z-score in assay [13] is -0.0524 (inactive); in assay [15], 1.17 (inactive); in assay [16], -0.594 (inactive); in [17] it was 0.14 (inactive); in [18], 0.122 (inactive); in [19], 0.335. Further, the composite z-score is 0.373 (inactive) in [14] and -0.031 in [20].

Take `O=C(CS)NCCCCCCNC(=O)[C@H]1C[C@H]2C(=O)N3CCC[C@H]3C(=O)N2[C@H]1c1cccc(OCCO)c1`: the z-score in assay [1] is -0.464; in [2], -0.966; in [3], -0.0465; in assay [4], -0.939; in assay [5], 0.529; in [6] it was -0.971. In addition, the z-score in [7] is -0.955 (inactive); in assay [8] it was -0.127; in [9], -0.285; in [10], 0.388 (inactive); in [11], -0.162; in assay [12], 0.232 (inactive). The z-score in assay [13] was -0.837 (inactive); in assay [15] it was 0.0499 (inactive); in assay [16], -0.656 (inactive); in assay [17] it was -0.34 (inactive); in assay [18] it was -0.596 (inactive); in assay [19] it was -0.953. The values for the composite z-score in assay [14] and in assay [20] were -0.15 (inactive) and 0.104, respectively.

Turning to `Cc1ccc(S[C@]2(C(=O)NCCN3CCOCC3)CC(=O)N(Cc3cc(C(F)(F)F)cc(C(F)(F)F)c3)[C@@H]2c2ccc(CO)cc2I)cc1`, the z-score in assay [1] was 0.356; in assay [2], 0.712; in assay [3], -0.554; in assay [4], -2.1; in [5], -1.92; in [6], -0.168. The z-score was -0.227 (inactive) in assay [7]; -0.2 in assay [8]; -1.57 in assay [9]; 0.36 (inactive) in [10]; 1.21 in assay [11]; -5.83 (inactive) in [12]. The z-score in [13] is -2.06 (inactive); in assay [15], -0.407 (inactive); in assay [16], -2.09 (inactive); in assay [17], 0.106 (inactive); in assay [18], 1.09 (inactive); in assay [19], -2.33. For the same compound, the composite z-score in [14] was -0.483 (inactive); in [20] it was -0.419.

On to `COc1ccc(CCNC(=O)[C@@]2(Sc3ccc(C)cc3)CC(=O)N(Cc3ccccc3Cl)[C@@H]2c2ccc(CO)cc2I)cc1`, for which the z-score in [1] was 0.507; in assay [2], -1.07; in assay [3] it was 0.334; in [4] it was -1.41; in assay [5], -1.54; in assay [6], 0.167. The z-score in assay [7] was -0.0114 (inactive); in assay [8] it was -0.474; in assay [9] it was -1.96; in [10] it was -0.478 (inactive); in assay [11] it was 0.254; in assay [12], -4.37 (inactive). Besides, the z-score is -2.75 (inactive) in assay [13]; 0.379 (inactive) in assay [15]; -1.37 (inactive) in assay [16]; 0.853 (inactive) in [17]; 1.36 (inactive) in assay [18]; -1.71 in [19]. For the same compound, the results for the composite z-score in [14] and in assay [20] were -0.725 (inactive) and 0.0512, respectively.

For the compound `N#Cc1ccc(NN2C(C(O)c3cccs3)C=CC3C(=O)N(c4ccccc4)C(=O)C32)cc1` (stereo not given), the z-score in assay [1] is 0.594; in assay [2], -0.327; in assay [3], 1.01; in assay [4], -0.0964; in assay [5] it was -0.598; in assay [6], -0.307. The z-score in [7] is -0.0937 (inactive); in [8], 0.49; in [9], -0.218; in assay [10], 0.234 (inactive); in assay [11] it was -0.375; in assay [12], -1.97 (inactive). Moreover, the z-score in assay [13] was 0.0171 (inactive); in assay [15], 1.08 (inactive); in assay [16] it was -1.59 (inactive); in [17] it was 0.766 (inactive); in assay [18], 1.36 (inactive); in assay [19], 0.131. Besides, the results for the composite z-score in [14] and in assay [20] were -1.41 (inactive) and -0.126, respectively.
